Assay results taken from paper PMC5540273 (PLoS ONE, 2017).

How the values were obtained:
Conditions in all cases: concentration: 1 μM,replicates: in singlicate; n = 1
[1] = test system: T1, MEK5
T1 construct: gene MAP2K5

[2] = test system: T2, MEK6
T2 construct: gene MAP2K6

[3] = test system: MELK
[4] = test system: MERTK
[5] = test system: MET
[6] = test system: T3, MINK
T3 construct: gene MINK1

[7] = test system: MKK7
[8] = test system: MKNK1
[9] = test system: MKNK2
[10] = test system: T4, MLCK
T4 construct: gene MYLK3
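Also: KINOMEscan kinase panel screen.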

Structure (SMILES) | %Inh [1] [%] | %Inh [2] [%] | %Inh [3] [%] | %Inh [4] [%] | %Inh [5] [%] | %Inh [6] [%] | %Inh [7] [%] | %Inh [8] [%] | %Inh [9] [%] | %Inh [10] [%]
Cl.Cl.NC[C@H](CC1CCCCC1)NC(=O)c1ccc(-c2ccnc3[nH]ccc23)s1 [GSK1581428] | 52 | 27 | 96.4 | 68 | 16 | 67 | 0 | 66 | 97.6 | 74
CN1CCN(CCNc2nc3cc(Oc4ccc(NC(=O)Nc5cc(C(F)(F)F)ccc5F)cc4)ccc3[nH]2)CC1.Cl.Cl [GW768504] | 2 | 12 | 0 | 85 | 6 | 0 | 0 | 24 | 26 | 0
CC(C)c1nc(-c2cccc(NS(=O)(=O)c3ccccc3)c2)c(-c2ccnc(Nc3ccc4c(c3)CN(C)CC4)n2)s1 [GSK1649598] | 99.1 | 26 | 65 | 42 | 23 | 95.1 | 1 | 0 | 81 | 0
O=c1[nH]cc(-c2ccc(O)cc2)c2sc(-c3ccncc3)cc12 [GSK1033723] | 37 | 0 | 0 | 0 | 0 | 0 | 0 | 12 | 26 | 40
COC(=O)c1cccc(NC(=O)NC2CCN(c3ccnc(NCc4ccc(F)cc4)n3)CC2)c1 [GSK1379860] | 8 | 0 | 0 | 0 | 0 | 0 | 45 | 0 | 9 | 0
COc1cccc(C2=C(Nc3cccc(Cl)c3)C(=O)NC2=O)c1 [SB-341556] | 38 | 0 | 0 | 0 | 0 | 0 | 10 | 0 | 27 | 0
COc1cc2ncn(-c3cc(OCC4CCCCC4)c(C(N)=O)s3)c2cc1OC [GSK204559] | 99.6 | 0 | 13 | 33 | 17 | 31 | 0 | 33 | 10 | 3
CC(=O)Nc1nc2cnc(Nc3cc(NC(=O)c4cccc(CC(C)(C)C#N)c4)ccc3C)nc2s1 | 46 | 0 | 8 | 31 | 7 | 3 | 0 | 0 | 41 | 0
C[C@@H]1CCN(C(=O)N2CCCC2)C[C@@H]1N(C)c1ncnc2[nH]ccc12 | 38 | 20 | 13 | 0 | 0 | 30 | 0 | 0 | 58 | 0
CS(=O)c1ccc(-c2coc3ccc(-c4n[nH]c(=O)o4)cc23)cc1 (centres unmarked) | 17 | 0 | 0 | 0 | 22 | 7 | 1 | 9 | 11 | 32
O=C(Nc1ccccc1)c1cccc(Oc2ccc3nccn3n2)c1 | 9 | 0 | 11 | 0 | 0 | 6 | 0 | 7 | 6 | 1
CSc1nccc(-c2c(-c3ccc(F)cc3)ncn2CCCN2CCOCC2)n1.Cl [SB-217146] | 36 | 15 | 0 | 5 | 0 | 26 | 0 | 0 | 0 | 0
Cc1ccc(Nc2ccnc(Nc3ccc4c(c3)CS(=O)(=O)C4)n2)cc1O.Cl [GW579362] | 99.8 | 46 | 0 | 99.5 | 80 | 64 | 0 | 43 | 94.5 | 0
FC(F)(F)c1cc(Br)cc(Nc2nccc(-c3cnn4ncccc34)n2)c1 [GW810578] | 35 | 12 | 7 | 14 | 0 | 3 | 0 | 19 | 0 | 32
COc1ccc(Nc2nccc(N3CCC(NC(=O)c4cccc(C#N)c4)C3)n2)cc1 (centres unmarked) [GSK1379730] | 8 | 0 | 0 | 24 | 9 | 0 | 17 | 0 | 5 | 3
C[C@@H](Oc1cc(-n2cnc3ccc(-c4ccncc4)cc32)sc1C(N)=O)c1ccccc1Cl [GSK483724] | 78 | 0 | 0 | 35 | 9 | 23 | 56 | 0 | 7 | 32
Cn1ccc2ncnc(Oc3ccc(NC(=O)Nc4cnn(C(C)(C)C)c4)c(Cl)c3)c21 | 18 | 0 | 16 | 65 | 35 | 70 | 0 | 4 | 78 | 0
